From the antibiotic and cytotoxicity screens of Wong et al. (2023)
Out of some 39,000 compounds screened, about 3,300 (8.5%) were called active. The entries come from a sample that favours actives as a whole.

system: HepG2; test: cytotoxicity call (relative viability < 0.9); conditions: 10 µM

| Structure (SMILES) | cytotoxicity call |
| --- | --- |
| CC(C)NC(=O)Nc1ccc2c(c1)CC(=O)N([C@H](C)CO)C[C@@H](C)[C@@H](CN(C)Cc1ccc(-c3ccccc3)cc1)O2 | active |
| COC(=O)c1ccc(C(=O)OC)nc1 | active |
| O=C(Nc1cccc(C(F)(F)F)c1)c1ccc2ccccc2c1 | active |
| C[C@H](CO)N1C[C@H](C)[C@@H](CN(C)Cc2ccc(-c3ccccc3)cc2)Oc2c(NC(=O)C3CC3)cccc2C1=O | inactive |
| C[C@@H]1CN([C@H](C)CO)C(=O)Cc2cc(NC(=O)NC3CCCCC3)ccc2O[C@@H]1CN(C)Cc1ccc(C(F)(F)F)cc1 | inactive |
| COc1ccc(CN(C)C[C@@H]2OCCCC[C@@H](C)Oc3ccc(NC(=O)Nc4cccc5ccccc45)cc3C(=O)N([C@@H](C)CO)C[C@@H]2C)cc1 | inactive |
| C[C@@H]1CN([C@H](C)CO)C(=O)c2cc(NC(=O)Nc3ccc(C(F)(F)F)cc3)ccc2O[C@H]1CN(C)Cc1ccc(C(F)(F)F)cc1 | active |
| COc1ccc(NC(=O)Nc2ccc3c(c2)C(=O)N([C@@H](C)CO)C[C@H](C)[C@H](CN(C)Cc2ccc(Cl)c(Cl)c2)O3)cc1 | active |
| C[C@@H]1CCCCO[C@@H](CN(C)S(=O)(=O)c2cccs2)[C@@H](C)CN([C@H](C)CO)C(=O)c2cc(NC(=O)c3ccccc3)ccc2O1 | inactive |
| Cc1ccc(S(=O)(=O)Nc2cccc3c2O[C@@H](CN(C)C(=O)Nc2cccc4ccccc24)[C@@H](C)CN([C@@H](C)CO)C3=O)cc1 | inactive |
| C[C@@H]1CN([C@@H](C)CO)C(=O)Cc2cc(NC(=O)Cc3ccccc3)ccc2O[C@@H]1CN(C)S(=O)(=O)c1cccs1 | active |
| C[C@H](CO)N1C[C@H](C)[C@@H](CN(C)Cc2ccc(Oc3ccccc3)cc2)Oc2ccc(NC(=O)Nc3ccc4c(c3)OCO4)cc2C1=O | inactive |
| CCCNC(=O)N1C[C@H](O)COC[C@H]2O[C@H](CC(=O)NCCCN3CCOCC3)CC[C@@H]21 | active |
| COc1ccc(-c2cnc3c(c2)C(=O)N([C@H](C)CO)C[C@@H](C)[C@H](CN(C)C(=O)Cc2ccccn2)O3)cc1 | inactive |
| C[C@@H]1CN([C@@H](C)CO)C(=O)c2cc(NC(=O)Nc3ccc(F)cc3)ccc2O[C@@H](C)CCCCO[C@@H]1CN(C)S(=O)(=O)c1ccc(Cl)cc1 | inactive |
| C[C@@H]1CN([C@@H](C)CO)C(=O)Cc2cc(NC(=O)c3ccncc3)ccc2O[C@@H]1CN(C)S(=O)(=O)c1cn(C)cn1 | inactive |
| CC(C)NC(=O)N(C)C[C@@H]1Oc2ccc(NC(=O)Nc3ccc4c(c3)OCO4)cc2CC(=O)N([C@H](C)CO)C[C@H]1C | inactive |
| C[C@@H]1CCCCO[C@H](CN(C)Cc2ccc(C(=O)O)cc2)[C@H](C)CN([C@@H](C)CO)C(=O)c2cc(NS(=O)(=O)c3ccc(Cl)cc3)ccc2O1 | inactive |
| COc1ccc(CN(C)C[C@H]2OCCCC[C@@H](C)Oc3ccc(NS(=O)(=O)c4cccs4)cc3C(=O)N([C@H](C)CO)C[C@@H]2C)cc1 | inactive |
| C[C@@H]1CN([C@H](C)CO)C(=O)c2cc(NS(=O)(=O)c3ccc(F)cc3)ccc2O[C@@H]1CN(C)Cc1ccncc1 | inactive |
| CCS(=O)(=O)Nc1ccc2c(c1)CC(=O)N2 | inactive |
| C[C@@H]1CN([C@H](C)CO)C(=O)c2cc(NC(=O)Cc3cn(C)c4ccccc34)ccc2O[C@@H]1CN(C)Cc1ccc(Oc2ccccc2)cc1 | inactive |
| C[C@@H]1CN([C@@H](C)CO)C(=O)c2cccc(NC(=O)NC3CCCCC3)c2O[C@@H]1CN(C)C(=O)Nc1ccc(C(F)(F)F)cc1 | inactive |
| C[C@@H]1CN([C@H](C)CO)C(=O)c2cccc(NS(=O)(=O)c3ccc(Cl)cc3)c2O[C@H]1CN(C)C(=O)Nc1ccc(C(F)(F)F)cc1 | inactive |
| C[C@@H]1CN([C@H](C)CO)C(=O)c2c(c3ccccc3n2C)-c2ccccc2CO[C@H]1CN(C)C(=O)Nc1cccc(C(F)(F)F)c1 | inactive |

| Structure (SMILES) | cytotoxicity call |
| --- | --- |
| COc1ccc(NC(=O)Nc2ccc3c(c2)CC(=O)N([C@@H](C)CO)C[C@@H](C)[C@@H](CN(C)Cc2ccc(C(F)(F)F)cc2)O3)cc1 | active |
| C[C@@H]1CN([C@H](C)CO)C(=O)Cc2cc(NC(=O)Cc3ccccc3)ccc2O[C@H]1CN(C)S(=O)(=O)c1ccc(F)cc1 | inactive |
| COc1cc(C(=O)N2CCC(N3CCN(C)CC3)CC2)ccc1Nc1ncc2c(n1)N(C)c1ccccc1C(=O)N2C | active |
| NCC1OC(OC2C(N)CC(N)C(OC3OC(CO)C(O)C(N)C3O)C2O)C(N)CC1O (centres undefined) | inactive |
| C[C@H](O)C#Cc1ccc2c(c1)O[C@@H](CN(C)C(=O)C1CCCCC1)[C@@H](C)CN([C@@H](C)CO)S2(=O)=O | inactive |
| Cc1c(C)c2c(c(C)c1OC(=O)CCC(=O)O)CC[C@@](C)(CCC[C@H](C)CCC[C@H](C)CCCC(C)C)O2 | inactive |
| CON=C1CC2(CC3CC(CC=C(C)CC(C)C=CC=C4COC5C(O)C(C)=CC(C(=O)O3)C45O)O2)OC(C(C)=CC(C)C)C1C (centres undefined) | active |
| C[C@@H]1CCCCO[C@@H](CN(C)CC2CCCCC2)[C@@H](C)CN([C@H](C)CO)C(=O)c2cc(NC(=O)Nc3cccc4ccccc34)ccc2O1 | active |
| CCS(=O)(=O)NCC[C@H]1CC[C@@H](NS(=O)(=O)c2ccccc2C)[C@H](CO)O1 | inactive |
| COc1ccc(C(=O)CC(=O)c2ccc(C(C)(C)C)cc2)cc1 | inactive |
| COc1ccc(C#Cc2ccc3c(c2)[C@]2(C(=O)N3)[C@H](C(=O)N3CCN(c4ncccn4)CC3)[C@H]3C(=O)O[C@H](c4ccccc4)[C@H](c4ccccc4)N3[C@@H]2c2ccccc2OCCO)cc1 | inactive |
| CN[C@@H]1[C@@H](O)[C@@H](O[C@@H]2[C@@H](O)[C@H](O[C@H]3OC(CN)=CC[C@H]3N)[C@@H](N)C[C@H]2N)OC[C@]1(C)O | inactive |
| C[C@@H]1CN([C@H](C)CO)C(=O)Cc2cc(NS(=O)(=O)c3cn(C)cn3)ccc2O[C@@H]1CN(C)CC1CCCCC1 | inactive |
| COC1=C(OC)C(=O)C(CCCCCCCCCC[P+](c2ccccc2)(c2ccccc2)c2ccccc2)=C(C)C1=O | active |
| Cc1noc(C)c1S(=O)(=O)Nc1ccc2c(c1)C(=O)N([C@H](C)CO)C[C@H](C)[C@@H](CN(C)Cc1ccccc1)O2 | inactive |
| O=C(ON1C(=O)CCC1=O)c1ccccc1 | inactive |
| CC(C)NC(=O)N[C@H]1C=C[C@H](CC(=O)NCCCN(C)C)O[C@@H]1CO | inactive |
| C[C@@H]1CCCCO[C@@H](CN(C)C(=O)Cc2ccccc2)[C@@H](C)CN([C@H](C)CO)C(=O)c2cc(NC(=O)Nc3ccc(F)cc3)ccc2O1 | inactive |
| C[C@H](CO)N1C[C@H](C)[C@H](CN(C)Cc2ccc3c(c2)OCCN3C)OCc2cnnn2CCCC1=O | inactive |
| C[C@@H]1CN([C@H](C)CO)C(=O)c2cc(NS(=O)(=O)c3ccc(Cl)cc3)ccc2O[C@@H](C)CCCCO[C@H]1CN(C)S(=O)(=O)c1ccc(Cl)cc1 | inactive |
| COc1ccccc1CNC(=O)C[C@H]1C[C@H]2c3cc(NC(=O)C4CCOCC4)ccc3O[C@H]2[C@H](CO)O1 | inactive |
| C[C@@H]1CN([C@H](C)CO)C(=O)c2cccc(NC(=O)Nc3ccccc3)c2O[C@@H]1CN(C)Cc1ccc(Cl)c(Cl)c1 | inactive |
| CCOc1cc(OCC)cc(C(=O)N[C@@H](Cc2ccc(-n3cc(CCC(=O)NO)nn3)cc2)C(=O)OC)c1 | inactive |
| Cc1noc(C)c1NC(=O)N(C)C[C@@H]1Oc2ccc(NC(=O)Cn3cnnn3)cc2CC(=O)N([C@H](C)CO)C[C@@H]1C | inactive |
| C[C@@H]1CN([C@H](C)CO)C(=O)Cc2cc(NC(=O)Nc3ccc(C(F)(F)F)cc3)ccc2O[C@H]1CN(C)Cc1ccc(Oc2ccccc2)cc1 | inactive |

| Structure (SMILES) | cytotoxicity call |
| --- | --- |
| C[C@H](CO)N1C[C@H](C)[C@@H](CN(C)S(=O)(=O)c2ccc(F)cc2)Oc2ccc(NC(=O)Cn3cnnn3)cc2CC1=O | inactive |
| Cc1ccc2ncccc2c1 | inactive |
| C[C@@H]1CCCCO[C@H](CN(C)C(=O)C2CCCCC2)[C@H](C)CN([C@@H](C)CO)C(=O)c2cc(NC(=O)Nc3ccc4c(c3)OCO4)ccc2O1 | inactive |
| CCS(=O)(=O)N1CCC[C@]2(C(=O)NCC3CC3)CN(Cc3cnn(C)c3)C[C@H]2C1 | inactive |
| C[C@@H]1CCCCO[C@H](CN(C)Cc2ccc(C(F)(F)F)cc2)[C@@H](C)CN([C@H](C)CO)C(=O)c2cc(NC(=O)Nc3ccc(C(F)(F)F)cc3)ccc2O1 | active |
| COc1ccc(S(=O)(=O)N(C)C[C@@H]2Oc3ccc(NC(=O)Cn4cnnn4)cc3CC(=O)N([C@H](C)CO)C[C@@H]2C)cc1 | inactive |
| C[C@H](CO)N1C[C@H](C)[C@H](CN(C)S(=O)(=O)c2ccccc2F)Oc2ncc(C#Cc3ccccc3)cc2C1=O | inactive |
| CC(=O)N1CCC2(CC1)NC(=O)NC2=O | inactive |
| C[C@H]1CN([C@@H](C)CO)C(=O)c2cc(NC(=O)Cc3cn(C)c4ccccc34)ccc2O[C@@H]1CN(C)Cc1ccc(-c2ccccc2)cc1 | active |
| CC(C)NC(=O)Nc1ccc2c(c1)C(=O)N([C@H](C)CO)C[C@@H](C)[C@@H](CN(C)Cc1ccc(C(F)(F)F)cc1)OCCCC[C@H](C)O2 | inactive |
| COc1ccc(S(=O)(=O)Nc2ccc3c(c2)C(=O)N([C@@H](C)CO)C[C@@H](C)[C@H](CN(C)S(=O)(=O)c2cn(C)cn2)OCCCC[C@@H](C)O3)cc1 | inactive |
| C[C@@H]1CN([C@H](C)CO)C(=O)Cc2cc(NC(=O)Nc3ccc(C(F)(F)F)cc3)ccc2O[C@@H]1CN(C)Cc1ccccc1 | active |
| C[C@@H]1CCCCO[C@H](CN(C)C(=O)Nc2ccc(F)cc2)[C@@H](C)CN([C@H](C)CO)C(=O)c2cc(NS(=O)(=O)c3ccc(F)cc3)ccc2O1 | inactive |
| CCS(=O)(=O)N1C[C@]2(C1)CN([C@H](CO)c1[nH]c3cc(ccc3c12)OC)S(=O)(=O)c1ccc(cc1)C | inactive |
| C[C@H]1CN([C@@H](C)CO)S(=O)(=O)c2ccc(-c3ccc(F)cc3)cc2O[C@@H]1CN(C)S(C)(=O)=O | inactive |
| Cc1ccc(S(=O)(=O)N(C)C[C@@H]2OCCCC[C@H](C)Oc3ccc(NC(=O)C4CCCCC4)cc3C(=O)N([C@H](C)CO)C[C@@H]2C)cc1 | inactive |
| C[C@@H]1CN([C@H](C)CO)C(=O)c2cccc(NS(=O)(=O)c3cccs3)c2O[C@@H]1CN(C)CC1CC1 | inactive |
| C[C@@H]1CN([C@H](C)CO)C(=O)CCCn2cc(nn2)CO[C@@H]1CN(C)C(=O)CCCN(C)C | inactive |
| C[C@@H]1CN([C@@H](C)CO)C(=O)c2cc(NC(=O)Cc3ccccc3)ccc2O[C@@H]1CN(C)S(=O)(=O)c1ccccc1 | inactive |
| C[C@H](CO)N1C[C@H](C)[C@H](CN(C)Cc2ccc(-c3ccccc3)cc2)Oc2ccc(NC(=O)Cc3cn(C)c4ccccc34)cc2CC1=O | inactive |
| COc1cc2c(cc1O)[C@H](c1ccc(CN3CCCC3)cc1)N(Cc1cc3c(cc1Br)OCO3)CC2 | inactive |
| O=C(C[C@@H]1C[C@H]2c3cc(NC(=O)NC4CCCC4)ccc3O[C@H]2[C@@H](CO)O1)NCc1ccc(Oc2ccccc2)cc1 | inactive |
| COC(=O)[C@@H](O)c1ccccc1 | inactive |
| C[C@@H]1CN([C@H](C)CO)C(=O)c2cc(NS(=O)(=O)c3cn(C)cn3)ccc2O[C@@H](C)CCCCO[C@H]1CN(C)S(=O)(=O)c1ccc(F)cc1 | inactive |
